Compound activity deposited in PubChem BioAssay by Sanford-Burnham Center for Chemical Genomics.
SENP7 inh: SENP7 protease inhibition | recombinant SENP7, Z-RLRGG-aminoluciferin luminescence, 40 min | inhibition, % at 5 µM | actives 1.5% (n = 330,000) | AID 434973;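 active = inhibition above about 50% at the single test dose, limit read from the data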;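 also: plate controls were DMSO with enzyme for no effect and no enzyme buffer wells for full effect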
Target sequence (Q9BQF6 706-1050 limits assumed): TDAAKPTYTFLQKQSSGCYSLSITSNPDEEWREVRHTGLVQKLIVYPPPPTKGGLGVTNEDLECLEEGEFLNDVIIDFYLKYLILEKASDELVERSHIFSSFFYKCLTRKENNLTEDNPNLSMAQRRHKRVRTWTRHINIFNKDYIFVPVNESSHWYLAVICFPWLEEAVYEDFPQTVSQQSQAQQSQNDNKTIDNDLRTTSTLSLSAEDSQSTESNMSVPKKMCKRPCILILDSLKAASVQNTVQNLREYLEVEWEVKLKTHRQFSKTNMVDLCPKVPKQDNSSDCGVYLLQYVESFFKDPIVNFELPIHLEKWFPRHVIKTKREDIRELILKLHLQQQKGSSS
PPC-1+TRAIL kill: PPC-1 cancer cell killing with TRAIL present. PPC-1 cells + TRAIL, ATPLite viability luminescence. cell killing (% activity), % at 4 µM or 5 µM. actives 0.41% (n = 220,000). AID 1443;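 active = cell killing above 50% in the first pass at 4 µM, then a duplicate retest at 5 µM averaging 50% or more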;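 also: plate controls were cells with TRAIL plus DMSO for no effect and medium-only wells lacking cells for full effect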
SENP8 block-1: inhibitors of human SENP8 protease; Q96LD8; purified SENP8, Z-RLRGG-aminoluciferin cleavage, luminescence; inhibition, % at 10 µM; actives 1.2% (n = 330,000); AID 2540; in the data active = inhibition above about 50%
Target sequence (Q96LD8 whole entry, looked up): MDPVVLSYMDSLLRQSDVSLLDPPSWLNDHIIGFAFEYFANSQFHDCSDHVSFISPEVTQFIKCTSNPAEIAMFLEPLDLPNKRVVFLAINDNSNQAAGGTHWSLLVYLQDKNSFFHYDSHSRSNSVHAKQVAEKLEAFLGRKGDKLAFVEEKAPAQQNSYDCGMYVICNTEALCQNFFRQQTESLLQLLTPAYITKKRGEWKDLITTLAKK
TRAIL sens C8: sensitizes caspase-8 expressing cells to TRAIL. NB7+C8 cells + TRAIL, ATPlite viability luminescence. inhibition (viability loss, TRAIL sensitization), % at 10 µM. actives 1% (n = 360,000). AID 624354;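 active = compounds causing at least 50% loss of cell viability in the single-dose screen, relative to plate controls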
SENP8 block-2: blocks human SENP8 cleavage of Nedd8 substrate | Q96LD8 | recombinant SENP8, Nedd8 substrate fluorescence | inhibition, % at 20 µM | actives 0.64% (n = 360,000) | AID 602440; in the data active = inhibition mostly above about 40%, no sharp cut-off; inactive = mostly below about 27%
SENP6 block: blocks the human protease SENP6. Q9GZR1. Recombinant SENP6 catalytic domain, aminoluciferin luminescence. inhibition, % at 10 µM. actives 1.8% (n = 330,000). AID 2599;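 active = inhibition above about 50% at the single tested dose, limit read from the data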;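 also: plate controls were DMSO wells with enzyme for no effect and DMSO wells lacking enzyme for full effect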
SENP8 confirm: human SENP8 inhibition, confirmed | Recombinant SENP8, Z-RLRGG-aminoluciferin luminescence, 60 min | shares compounds with SENP7 inh | actives 40% (n = 6,200) | inhibition, % at 12.5 µM | AID 488912;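 active = mean inhibition across replicates above about 50%, limit read from the data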
SENP6 conf: human SENP6 inhibition, confirmed | inhibition, % at 12.5 µM | shares compounds with SENP7 inh | actives 58% (n = 6,200) | recombinant SENP6, Z-RLRGG-aminoluciferin luminescence | AID 488915
SENP7 conf: confirmation of human SENP7 protease inhibitors; shares compounds with SENP7 inh; recombinant SENP7, Z-RLRGG-aminoluciferin luminescence, 40 min; inhibition, % at 12.5 µM; actives 69% (n = 6,200)
Casp3 select: caspase-3 inhibition (SENP selectivity assay) | shares compounds with SENP7 inh | purified caspase-3, Z-DEVD-aminoluciferin luminescence, 60 min | inhibition, % at 12.5 µM | actives 60% (n = 6,200);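 active = mean inhibition above about 50%, limit read from the data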;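 also: plate controls were enzyme with DMSO for no effect and wells without caspase-3 for full effect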
Luc interf: interferes with luciferase luminescence in SENP counter-screen; actives 39% (n = 6,200); shares compounds with SENP7 inh; inhibition, % at 12.5 µM; Pre-incubated SENP8/Z-RLRGG-aminoluciferin, luciferase luminescence interference;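 active = mean inhibition above about 50% when retested at one dose, limit read from the data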;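 also: plate controls were DMSO wells with completed reaction for no effect and substrate without enzyme for full effect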
Active calls of the source: *; . = no result given. Rows were chosen to be rich in hits. Some 3% of all compounds tested hit in one or more screens of this group.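 The calls were made as follows, unless noted: active = mean inhibition above about 50% in the one-dose retest (limit read from the data); inactive = the rest.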

SMILES	SENP7 inh	PPC-1+TRAIL kill	SENP8 block-1	TRAIL sens C8	SENP8 block-2	SENP6 block	SENP8 confirm	SENP6 conf	SENP7 conf	Casp3 select	Luc interf
O=C(c1cc2ccccc2o1)N1CCN(C/C=C/c2ccccc2)CC1	-14	.	-15	11	15	-8	.	.	.	.	.
O=C(Nc1ccc(NC(=O)C2CC2)cn1)c1ccccc1Cl	-13	5	-14	7	10	-16	.	.	.	.	.
Cc1ccc(C(=O)O/N=C2\CCCc3ccccc32)cc1	97*	19	90*	32	12	97*	72*	98*	103*	85*	12
N#Cc1ccsc1NC(=O)COc1ccc(-c2nnco2)cc1	71*	15	70*	-1	-37	87*	-23	66*	93*	87*	22
Cc1cccc(NC(=O)Nc2ccc3c(c2)CCC3)c1	62*	.	-11	22	4	34	3	-5	-1	18	-12
Cn1c(CO)nc2c3ccccc3ccc21	-15	.	-6	12	15	-8	.	.	.	.	.
CCN1CCN(c2ccc(NC(=O)c3cccc(N4CCCC4=O)c3)cc2)CC1	0	.	1	-3	10	-14	.	.	.	.	.
Cc1cc(N(C)C)ccc1N=Nc1ccc(N)cc1	26	.	34	45	35	46	.	.	.	.	.
O=C(Nc1cccc(O)c1)c1cc(-c2ccc3c(c2)OCO3)on1	101*	.	90*	92*	-12	96*	15	95*	36	77*	2
CCOc1ccc(C(=O)Nc2cc(NC(=O)c3ccc(OCC)c(Cl)c3)cc(C(=O)O)c2)cc1Cl	5	4	3	-1	3	-7	.	.	.	.	.
O=C(NNc1nc2cc3c(cc2s1)OCO3)c1cccc(F)c1	-1	9	1	11	13	14	.	.	.	.	.
Cc1cccc(-c2noc(-c3c(C)noc3C)n2)c1	48	19	57*	7	26	71*	29	38	52*	50	16
CC(=C\c1ccccc1)/C=C1/SC(=S)N(CCC(=O)O)C1=O	2	.	89*	9	17	91*	30	92*	94*	80*	51*
COc1cc(Cl)ccc1OCc1cc(C(=O)NCc2cc(C(C)C)no2)no1	-6	.	-1	8	-6	31	.	.	.	.	.
Cc1nc(-c2ccc(F)cc2)c(CC(=O)N2CCN(S(=O)(=O)c3cccc([N+](=O)[O-])c3)CC2)s1	-6	.	-4	12	6	0	.	.	.	.	.
Fc1ccc(-c2nc3n(n2)Cc2ccccc2-3)cc1	99*	2	95*	57*	19	100*	93*	98*	102*	98*	64*
O=C(O)C1CC(c2ccccc2)=NO1 (centres undefined)	95*	12	1	-3	5	0	6	7	8	2	2
CCOc1ccc(C(=O)Nc2cccc(C(=O)O)c2)cc1Cl	100*	26	97*	49	19	95*	98*	99*	102*	90*	98*
COCC(C)NCC(=O)NC(C)CCc1ccccc1 (centres undefined)	-2	24	-9	-2	14	-1	.	.	.	.	.
Cc1cc([N+](=O)[O-])ccc1NCc1cccc2ccccc12	-6	.	7	-14	17	-20	.	.	.	.	.
CCc1ccc2nc3sc(C(=O)O)cc3cc2c1	4	36	37	28	-33	50*	58*	53*	82*	76*	67*
O=C(COc1ccccc1)Nc1cccc(-c2ccc(N3CCOCC3)nn2)c1	53*	.	29	70*	-22	61*	-26	28	76*	66*	-7
CC(C)C(=O)Nc1cccc(S(=O)(=O)NC2=NCCC2)c1	.	.	.	-3	15	.	.	.	.	.	.
O=C(Nc1ccc(-c2ccccc2)cc1)c1ccc2c(c1)S(=O)(=O)c1ccccc1C2=O	-4	.	2	15	24	5	.	.	.	.	.
O=C(Nc1ccc(F)cc1)Nc1ccc(N2CCOCC2)c2nonc12	57*	4	4	21	28	17	4	12	44	44	17
SMILES	SENP7 inh	PPC-1+TRAIL kill	SENP8 block-1	TRAIL sens C8	SENP8 block-2	SENP6 block	SENP8 confirm	SENP6 conf	SENP7 conf	Casp3 select	Luc interf
Cc1cc(NC(=O)c2ccc(F)cc2)no1	4	.	-2	12	7	-13	.	.	.	.	.
CCCNCc1nnc(-c2ccccc2Cl)o1	-5	-12	-4	15	8	-17	.	.	.	.	.
O=C(O)c1ccc(N/N=C2/CCCc3ccccc32)cc1	17	-8	48	33	-19	71*	71*	68*	84*	73*	58*
Cc1ccccc1NC(=O)COc1coc(CN2CCN(c3ccccc3)CC2)cc1=O	3	.	-7	3	9	-18	.	.	.	.	.
CCOc1ccc(NC(=S)Nc2cccc3ccccc23)cc1	34	.	50*	8	-404	88*	9	9	11	3	10
COc1ccc2nc(NC(=O)c3ccccc3O)sc2c1	82*	.	86*	78*	-290	84*	42	38	70*	60*	5
O=C(Oc1ccc(-c2cnc3ccccc3n2)cc1)c1ccco1	98*	5	92*	9	3	88*	76*	83*	94*	87*	42
CCN(C(=O)COC(=O)Cn1c(=O)oc2ccccc21)c1c(N)n(Cc2ccccc2)c(=O)[nH]c1=O	.	.	.	4	-6	.	.	.	.	.	.
CCN(CC)C(=O)CSc1nnc(SC(C)C(=O)NC2CC2)s1 (centres undefined)	-2	.	2	6	6	-11	.	.	.	.	.
O=C(NCCN1CCC(n2c(=O)[nH]c3ccccc32)CC1)c1ccc(F)cc1F	.	.	.	-14	7	.	.	.	.	.	.
Nc1c(SCCC(=O)O)ccc2c1C(=O)c1ccccc1C2=O	45	.	84*	-1	31	89*	93*	93*	98*	94*	92*
Nc1ccc2nn(-c3ccccc3)nc2c1	43	21	66*	22	-410	74*	-5	65*	82*	62*	31
O=C1C=C(NNC(=O)c2cccnc2)CC(c2ccco2)C1 (centres undefined)	4	-1	1	-4	7	-9	.	.	.	.	.
